MsrA act = bovine MsrA enzyme activators, primary screen, biochemical, absorbance, HTS; purified bovine MsrA, absorbance read-out; activation, % at 10.6 µM; 360,000 compounds, 0.3% hits; AID 602163, 2012; in the data active = activation above about 7.5%;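 note: 0% = vehicle and 100% = reference activator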
PKA-R2B act = activators of PKA-R2B holoenzyme, primary screen, biochemical, fluorescence polarization, Cy5-IP20, human; cAMP-dependent protein kinase catalytic subunit beta (Homo sapiens) + cAMP-dependent …; PKA-R2B holoenzyme dissociation; R2B truncated from residue 108, S112A mutant; 0% DMSO only, 100% 113 µM cGMP; activation, % at 11.4 µM; 340,000 compounds, 0.079% hits; AID 504700, 2011;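 active = activation above a cutoff set at the mean over all compounds plus 3 SD, cut at about 18% in these data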;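 note: higher means more holoenzyme dissociation and a rise in polarization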
Target sequence (P31323 whole entry, looked up, other chains not shown, the tested form may be a part): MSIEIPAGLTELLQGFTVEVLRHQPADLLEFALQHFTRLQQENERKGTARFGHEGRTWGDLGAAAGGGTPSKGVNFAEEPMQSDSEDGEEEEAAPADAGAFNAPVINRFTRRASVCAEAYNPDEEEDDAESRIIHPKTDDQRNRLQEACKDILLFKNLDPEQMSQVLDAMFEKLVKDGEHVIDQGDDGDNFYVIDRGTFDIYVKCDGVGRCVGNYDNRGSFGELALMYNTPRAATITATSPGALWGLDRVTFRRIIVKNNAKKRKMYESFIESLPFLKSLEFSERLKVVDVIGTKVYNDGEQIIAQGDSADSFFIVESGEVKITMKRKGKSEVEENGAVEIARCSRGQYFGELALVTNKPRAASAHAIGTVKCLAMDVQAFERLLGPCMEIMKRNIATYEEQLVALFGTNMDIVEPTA
MsrA inh = bovine MsrA enzyme inhibitors, primary screen, biochemical, absorbance, HTS | Methionine sulfoxide reductase A (Bos taurus) | purified bovine MsrA, absorbance read-out | inhibition, % at 15.5 µM | 360,000 compounds, 0.75% hits | AID 651718, 2012;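 note: 0% = vehicle wells with enzyme and 100% = reference inhibitor wells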
PKA-R1A activ = activators of PKA-R1A holoenzyme, primary screen, biochemical, fluorescence polarization, Cy5-IP20, bovine R1A, mouse PKAc | cAMP-dependent protein kinase type I-alpha regulatory subunit (Bos taurus) + … | PKA-R1A dissociation; scaled: DMSO 0%, 113 µM cGMP 100% | activation, % at 11.4 µM | 340,000 compounds, 0.083% hits | AID 504707, 2011;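 active = percent activation above the mean of all tested compounds plus 3 SD, cut at about 19% in these data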;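 note: higher means more PKAc released from R1A so a rise in polarization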
SUMO Mot1 rescue = yeast Mot1-301 growth rescue at high temperature, primary screen, SUMOylation pathway inhibitor project, S. cerevisiae, ATP luminescence, 38.5C. S. cerevisiae Mot1-301 growth rescue; percent above DMSO median, 100 means doubled. growth rescue, % at 18.8 µM. 320,000 compounds, 1% hits;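 active = every valid replicate shows activation above 250% relative to neutral control wells; inactive = the rest, any valid replicate at or below 250%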;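 note: OY570 slx delta 5 strain wells were the positive control but not used for scaling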
MsrA conf = bovine MsrA inhibitors, retest, confirmation, biochemical, absorbance, HTS. 2,300 compounds, 41% hits. AID 651822, 2012. shares compounds with MsrA inh. purified bovine MsrA, absorbance read-out. inhibition, % at 15.5 µM;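 note: coupled to thioredoxin reductase with NADPH and selenocystamine and DMSO as substrate; 0% = vehicle only and 100% = full effect of reference inhibitor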
Active calls of the source: *. Only some compounds are listed: those with a hit (about 2% of all), similar ones and a draw of the others. Cut-off read from the data, not from the text of the source, unless noted: active = inhibition above about 4.5%; inactive = the rest.

What do the screens show for `Cc1ccn2c(=O)c(NC(=O)COc3ccccc3)c(C)nc2c1`?
MsrA act: -7.9; PKA-R2B act: -3.6; MsrA inh: 4.9*; PKA-R1A activ: -1.1; SUMO Mot1 rescue: 286.2; MsrA conf: 3.3

What do the screens show for `CC(=O)N(C(C)=O)S(=O)(=O)c1ccc(N=NN2CCCCC2)cc1`?
MsrA act: -2.4; PKA-R2B act: -8.2; MsrA inh: 5.0*; PKA-R1A activ: -3.0; SUMO Mot1 rescue: -5.5; MsrA conf: 3.9

How did CCOC(=O)C1=CCN(S(C)(=O)=O)C1c1ccc(Cl)cc1 (stereo not given) do in these assays?
MsrA inh: -0.1

Results for Cc1c(NC(=S)N/N=C/C=C/c2ccc([N+](=O)[O-])cc2)c(=O)n(-c2ccccc2)n1C ?
MsrA act: -2.9; PKA-R2B act: 1.6; MsrA inh: 9.8*; PKA-R1A activ: 3.9; SUMO Mot1 rescue: 293.5; MsrA conf: 4.9*

Results for O=C(/C=C/c1ccccc1)Nc1cccc(C(=O)NCc2ccccc2)c1 ?
MsrA inh: 1.1

What do the screens show for `COC(=O)[C@]12CCCCC=C1N(Cc1ccc3c(c1)OCO3)C(=O)[C@H](CC(=O)NCCCN1CCCC1=O)C2`?
MsrA inh: -1.6

What do the screens show for `CC(C)(CO)Nc1ccc([N+](=O)[O-])cc1[N+](=O)[O-]`?
MsrA act: 3.2; PKA-R2B act: -2.8; MsrA inh: 5.3*; PKA-R1A activ: 9.6; SUMO Mot1 rescue: -14.1; MsrA conf: 4.4

What do the screens show for `Cc1ccc(S(=O)(=O)NCC(=O)N(CC(=O)NCc2ccc(F)cc2)CC2CCCO2)cc1` (stereo not given)?
MsrA act: -1.7; PKA-R2B act: -0.6; MsrA inh: 0.3; PKA-R1A activ: 5.7; SUMO Mot1 rescue: -14.3

What do the screens show for `Cc1ccc2cc(/C=N/NC(=O)CN3CCOCC3)c(Cl)nc2c1`?
MsrA act: -3.1; PKA-R2B act: -3.0; MsrA inh: 5.0*; PKA-R1A activ: -13.4; SUMO Mot1 rescue: 5.3; MsrA conf: 2.5

Results for O=[N+]([O-])c1ccc2[nH]c(=S)[nH]c2c1 ?
MsrA act: 2.5; PKA-R2B act: 3.0; MsrA inh: 2.9; PKA-R1A activ: 10.4

Results for O=C(/C(C=Nc1ccc(Br)cc1)=C(/O)c1ccco1)C(F)(F)F ?
MsrA act: -4.3; PKA-R2B act: -16.1; MsrA inh: 4.8*; PKA-R1A activ: -2.5; SUMO Mot1 rescue: 23.3; MsrA conf: 2.7

What do the screens show for `COc1cc(/C=N/NC(=O)c2cc(-c3cccs3)nc3ccccc23)ccc1O`?
MsrA act: -3.7; PKA-R2B act: -7.3; MsrA inh: 4.9*; PKA-R1A activ: -10.5; SUMO Mot1 rescue: -15.5; MsrA conf: 4.0

Results for N#CC1=C(N)Oc2cc3ccccc3cc2C1c1cccnc1 (stereo not given) ?
MsrA act: -4.7; PKA-R2B act: 1.6; MsrA inh: 7.6*; PKA-R1A activ: -0.6; MsrA conf: 2.4

What do the screens show for `C/C(=C\c1cccc(Br)c1)C(=O)c1c(C)cc(C)[nH]c1=O`?
MsrA act: -2.3; PKA-R2B act: -11.9; MsrA inh: 1.2; PKA-R1A activ: -12.4; SUMO Mot1 rescue: -4.7

How did O=C(N/N=C/c1cnc2ccccc2n1)c1cccc(F)c1 do in these assays?
MsrA act: -5.5; PKA-R2B act: -4.0; MsrA inh: 5.8*; PKA-R1A activ: -12.9; SUMO Mot1 rescue: 8.9; MsrA conf: 3.6

What do the screens show for `CN(C)c1ccc(/C=N/NC(N)=S)cc1[N+](=O)[O-]`?
MsrA act: -4.7; PKA-R2B act: -0.9; MsrA inh: 10.1*; PKA-R1A activ: 0.1; SUMO Mot1 rescue: -8.1; MsrA conf: 7.1*

What do the screens show for `CCS(=O)(=O)N(C)C[C@@H]1OCc2ccccc2-c2c(n(C)c3ccccc23)C(=O)N([C@H](C)CO)C[C@@H]1C`?
MsrA inh: 0.8

What do the screens show for `O=C(CN1C(=O)S/C(=C\c2ccccc2)C1=O)NNC(=O)c1ccccc1O`?
MsrA act: -2.9; PKA-R2B act: 1.8; MsrA inh: 3.6; PKA-R1A activ: 4.2; SUMO Mot1 rescue: 2.1

Results for COc1ccc(/C=N/NC(=O)c2c(C)nc3ccc(Cl)cn23)cc1OC ?
MsrA act: -0.6; PKA-R2B act: 5.8; MsrA inh: 6.2*; PKA-R1A activ: 6.7; SUMO Mot1 rescue: -10.1; MsrA conf: 5.3*

What do the screens show for `Cn1cc(CC(=O)Nc2ccc(Nc3cccnc3)cc2)c2ccccc21`?
MsrA inh: 0.8

Results for COc1ccc(-c2oc3ccc(-c4ccc5c(c4)OCO5)cc3c2C#CC2(O)CCCCC2)cc1 ?
MsrA act: -4.2; PKA-R2B act: -2.0; MsrA inh: 5.2*; PKA-R1A activ: -3.2; SUMO Mot1 rescue: -28.9; MsrA conf: 3.0

How did CSc1ccc(/C=C(/NC(=O)c2ccco2)C(=O)NCc2ccco2)cc1 do in these assays?
MsrA act: -7.9; PKA-R2B act: -14.5; MsrA inh: 6.3*; PKA-R1A activ: 0.1; SUMO Mot1 rescue: -0.8; MsrA conf: 3.1

How did COC(=O)N(C)C[C@@H]1OCc2cnnn2CCCC(=O)N([C@H](C)CO)C[C@H]1C do in these assays?
MsrA act: -2.4; PKA-R2B act: -7.7; MsrA inh: 0.8; PKA-R1A activ: 6.8

Results for COc1ccc(/C=N/NC(=O)c2ccc(COc3cccc4cccnc34)cc2)cc1OC ?
MsrA act: -3.4; PKA-R2B act: -10.2; MsrA inh: 4.9*; PKA-R1A activ: -7.1; SUMO Mot1 rescue: 4.3; MsrA conf: 2.4

How did CCOC(=O)N1CCN(C(=O)c2cccn3c(=O)c4sccc4nc23)CC1 do in these assays?
MsrA act: -0.6; PKA-R2B act: -2.8; MsrA inh: 5.7*; PKA-R1A activ: 13.7; SUMO Mot1 rescue: 4.2; MsrA conf: 3.7

Results for COC(=O)C1=C(C)N(Cc2cccc(C(F)(F)F)c2)C(=NCc2cccc(C(F)(F)F)c2)NC1c1ccc(Cl)cc1 (stereo not given) ?
MsrA inh: -2.5

What do the screens show for `Cc1[nH]c2ccccc2c1CC(=O)Nc1ccc(Nc2cccnc2)c(-c2cc(C(F)(F)F)cc(C(F)(F)F)c2)c1`?
MsrA inh: 1.7

Results for O=C(Nc1nc2c(s1)CCCC2=O)c1cnccn1 ?
MsrA act: -4.2; PKA-R2B act: -6.7; MsrA inh: 4.7*; PKA-R1A activ: -0.4; SUMO Mot1 rescue: -14.8; MsrA conf: 3.1

Results for COC(=O)C1=C(C)N(C)C(=NCc2ccc(OC)cc2)NC1c1ccc(C(F)(F)F)cc1 (stereo not given) ?
MsrA inh: -0.2

Screening results as filed in PubChem.
